Assay results published in PubChem BioAssay (NCATS).
Inconclusive results are not listed. Activity calls are given as the source filed them. The call rests on the fitted dose curve; in most records, active means well fitted cell-killing curve with a large enough effect; inconclusive means small, poorly fitted or top-dose-only effect, or effect the other way; inactive means flat fitted curve, though single readings scatter.

Assays:
Experiment in all cases: Primary qHTS to identify gynecologic anti-cancer compounds using libraries of approved drugs and bioactive compounds (AID 1345084); further: nearly all actives have a fitted effect of over 55% in size
C33A = details: Gynecologic cancer cell panel viability, ATPlite luminescence, 48 h; series mostly up to 57.5 µM
How it was run: (§1)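 Luminescence from the ATPlite ATP-monitoring reagent indicates viable cell number; lower signal means cytotoxicity. Cells received compound 16 h after seeding and were exposed for 48 h across five concentrations.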

CAOV3 = details: Gynecologic cancer cell panel viability, ATPlite luminescence, 48 h; series mostly up to 57.5 µM
How it was run: as §1

CASKI = details: Gynecologic cancer cell panel viability, ATPlite luminescence, 48 h; series mostly up to 57.5 µM
How it was run: as §1

Es-2 = details: Gynecologic cancer cell panel viability, ATPlite luminescence, 48 h; series mostly up to 57.5 µM
How it was run: as §1

HeLa = details: Gynecologic cancer cell panel viability, ATPlite luminescence, 48 h; series mostly up to 57.5 µM
How it was run: as §1

Hek293T = details: Gynecologic cancer cell panel viability, ATPlite luminescence, 48 h, control line for the selectivity index; series mostly up to 57.5 µM
How it was run: as §1

JEG-3 = details: Gynecologic cancer cell panel viability, ATPlite luminescence, 48 h; series mostly up to 57.5 µM
How it was run: as §1

OV90 = details: Gynecologic cancer cell panel viability, ATPlite luminescence, 48 h; series mostly up to 57.5 µM
How it was run: as §1

PA-1 = details: Gynecologic cancer cell panel viability, ATPlite luminescence, 48 h; series mostly up to 57.5 µM
How it was run: as §1

SKOV3 = details: Gynecologic cancer cell panel viability, ATPlite luminescence, 48 h; series mostly up to 57.5 µM
How it was run: as §1

Tov-21-G = details: Gynecologic cancer cell panel viability, ATPlite luminescence, 48 h; series mostly up to 57.5 µM
How it was run: as §1

Tov112D = details: Gynecologic cancer cell panel viability, ATPlite luminescence, 48 h; series mostly up to 57.5 µM
How it was run: as §1
On the % scale 0 is the no-effect control and ±100 the full control effect.

C=CC[C@]12C[C@@H](OC)C(=O)C(OC)=C1O[C@@H](c1cc(OC)c3c(c1)OCO3)[C@@H]2C
inactive: Potency (C33A) | Potency (CAOV3) | Potency (CASKI) | Potency (Es-2) | Potency (HeLa) | Potency (Hek293T) | Potency (JEG-3) | Potency (OV90) | Potency (PA-1) | Potency (SKOV3) | Potency (Tov-21-G) | Potency (Tov112D)

C=C1CCC2C(C)(C(=O)O)CCCC2(C)C1CCC(C)CC(=O)O (stereo unspecified)
inactive: Potency (C33A) | Potency (CAOV3) | Potency (CASKI) | Potency (Es-2) | Potency (HeLa) | Potency (Hek293T) | Potency (JEG-3) | Potency (OV90) | Potency (PA-1) | Potency (SKOV3) | Potency (Tov-21-G) | Potency (Tov112D)

CC1OC(OCC2OC(OC3CCC4(C)C(CCC5(C)C4CC=C4C6CC(C)(C)CCC6(C(=O)OC6OC(CO)C(O)C(O)C6O)CCC45C)C3(C)CO)C(O)C(O)C2O)C(O)C(O)C1O (stereo unspecified)
inactive: activity change, negative = cytotoxicity (C33A) 10.1% [at 11.6 µM] | activity change, negative = cytotoxicity (CAOV3) 17.5% [at 11.6 µM] | activity change, negative = cytotoxicity (CASKI) 14.8% [at 11.6 µM] | activity change, negative = cytotoxicity (Es-2) 0.0336% [at 11.6 µM] | activity change, negative = cytotoxicity (HeLa) -1.23% [at 11.6 µM] | activity change, negative = cytotoxicity (Hek293T) -5.88% [at 11.6 µM] | activity change, negative = cytotoxicity (JEG-3) -1.04% [at 11.6 µM] | activity change, negative = cytotoxicity (OV90) -5.44% [at 11.6 µM] | activity change, negative = cytotoxicity (PA-1) -0.107% [at 11.6 µM] | activity change, negative = cytotoxicity (SKOV3) 24.6% [at 11.6 µM] | activity change, negative = cytotoxicity (Tov-21-G) 2.94% [at 11.6 µM] | activity change, negative = cytotoxicity (Tov112D) -1.29% [at 11.6 µM]

Cc1cc(Nc2nc(NC(C)c3ncc(F)cn3)ncc2Cl)n[nH]1 (stereo unspecified)
inactive: Potency (C33A) | Potency (CAOV3) | Potency (CASKI) | Potency (Es-2) | Potency (HeLa) | Potency (Hek293T) | Potency (JEG-3) | Potency (OV90) | Potency (PA-1) | Potency (SKOV3) | Potency (Tov-21-G) | Potency (Tov112D)

C=C[C@H]1C(O[C@@H]2O[C@H](CO)[C@@H](O)[C@H](O)[C@H]2O)OC=C2C(=O)N3CCc4c([nH]c5ccccc45)[C@H]3C[C@H]21 (stereo partly specified)
inactive: Potency (C33A) | Potency (CAOV3) | Potency (CASKI) | Potency (Es-2) | Potency (HeLa) | Potency (Hek293T) | Potency (JEG-3) | Potency (OV90) | Potency (PA-1) | Potency (SKOV3) | Potency (Tov-21-G) | Potency (Tov112D)

C[C@H](CCC(=O)O)[C@H]1CC[C@H]2[C@@H]3C[C@H](O)[C@@H]4C[C@H](O)CC[C@]4(C)[C@H]3CC[C@]12C
inactive: Potency (C33A) | Potency (CAOV3) | Potency (CASKI) | Potency (Es-2) | Potency (HeLa) | Potency (Hek293T) | Potency (JEG-3) | Potency (OV90) | Potency (PA-1) | Potency (SKOV3) | Potency (Tov-21-G) | Potency (Tov112D)

C=C[C@@H]1[C@H](O[C@@H]2O[C@H](CO)[C@@H](O)[C@H](O)[C@H]2O)OC=C(C(=O)O)[C@H]1CCOC(=O)/C=C/c1ccc(O)c(O)c1
inactive: Potency (C33A) | Potency (CAOV3) | Potency (CASKI) | Potency (Es-2) | Potency (HeLa) | Potency (Hek293T) | Potency (JEG-3) | Potency (OV90) | Potency (PA-1) | Potency (SKOV3) | Potency (Tov-21-G) | Potency (Tov112D)

C=C1C(O)C[C@@H]2C(C(=O)O)=CO[C@@H](O[C@@H]3O[C@H](CO)[C@@H](O)[C@H](O)[C@H]3OC(=O)c3ccc(O)cc3)[C@H]12 (stereo partly specified)
inactive: Potency (C33A) | Potency (CAOV3) | Potency (CASKI) | Potency (Es-2) | Potency (HeLa) | Potency (Hek293T) | Potency (JEG-3) | Potency (OV90) | Potency (PA-1) | Potency (SKOV3) | Potency (Tov-21-G) | Potency (Tov112D)

Cc1oc2ccccc2c1CNC(=O)NCc1cccs1
inactive: Potency (C33A) | Potency (CAOV3) | Potency (CASKI) | Potency (Es-2) | Potency (HeLa) | Potency (Hek293T) | Potency (JEG-3) | Potency (OV90) | Potency (PA-1) | Potency (SKOV3) | Potency (Tov-21-G) | Potency (Tov112D)

CCCCCCOc1cc2c(cc1N(C)c1ncc(C(=O)O)cn1)C(C)(C)CCC2(C)C
inactive: Potency (C33A) | Potency (CAOV3) | Potency (CASKI) | Potency (Es-2) | Potency (HeLa) | Potency (Hek293T) | Potency (JEG-3) | Potency (OV90) | Potency (PA-1) | Potency (SKOV3) | Potency (Tov-21-G) | Potency (Tov112D)

COc1ccc(/C=C\C(=O)O)c(O[C@@H]2O[C@H](CO)[C@@H](O)[C@H](O)[C@H]2O)c1
inactive: Potency (C33A) | Potency (CAOV3) | Potency (CASKI) | Potency (Es-2) | Potency (HeLa) | Potency (Hek293T) | Potency (JEG-3) | Potency (OV90) | Potency (PA-1) | Potency (SKOV3) | Potency (Tov-21-G) | Potency (Tov112D)

CC(C)O[C@@H]1O[C@H](CO)[C@@H](O)[C@H](O)[C@H]1O
inactive: Potency (C33A) | Potency (CAOV3) | Potency (CASKI) | Potency (Es-2) | Potency (HeLa) | Potency (Hek293T) | Potency (JEG-3) | Potency (OV90) | Potency (PA-1) | Potency (SKOV3) | Potency (Tov-21-G) | Potency (Tov112D)

CC1CC[C@]2(C(=O)O)CC[C@]3(C(=O)O)C(=CCC4[C@@]5(C)CC[C@H](O[C@@H]6O[C@H](CO)[C@@H](O)[C@H](O)[C@H]6O)C(C)(C)C5CC[C@]43C)C2C1C (stereo partly specified)
inactive: Potency (C33A) | Potency (CAOV3) | Potency (CASKI) | Potency (Es-2) | Potency (HeLa) | Potency (Hek293T) | Potency (JEG-3) | Potency (OV90) | Potency (PA-1) | Potency (SKOV3) | Potency (Tov-21-G) | Potency (Tov112D)
